Each structure is given as a SMILES string. Inconclusive results are not listed. Where a call stands in place of a potency, no number is given. Values without a mark were called inactive. The source made the active and inactive calls. The call rests on the fitted dose curve; in most records, active means well fitted curve in the direction sought with a large enough effect in the repeat runs; inconclusive means weak or mixed curves; inactive means no such curve, though single readings can be large; an effect the other way counts as inactive or inconclusive.

Tested on in one experiment: not listed separately
The experiment is described as follows: Caspase-3/7 induction in HepG2 cells by small molecules, qHTS cell viability counter screen (AID 1346981). Further: nearly all actives have a fitted effect of over 30% in size. Conditions: CellTiter-Fluor fluorescence, 17 h; series mostly up to 92.4 µM. A digest of the protocol: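 Wild-type HepG2 cells, 2,000/well, settled 5 hr at 37 C, 5% CO2 before compound addition. Viability read by CellTiter-Fluor fluorescence, reagent added after 16 hr compound exposure, then 1 hr at 37C, in the same wells as the caspase read.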
Consider `CN1CCN(c2c(F)cc3c(=O)c(C(=O)O)cn4c3c2SCC4)CC1`, for which the Potency result is “inactive”.

As to `CC(Oc1c(Cl)cccc1Cl)C1=NCCN1` (stereo unspecified), the Potency result is “inactive”.

For `CCN[C@H]1CN(CCCOC)S(=O)(=O)c2sc(S(N)(=O)=O)cc21`, the Potency result was “inactive”.

`C[C@@H]1CN(c2c(F)c(N)c3c(=O)c(C(=O)O)cn(C4CC4)c3c2F)C[C@H](C)N1`: the activity change, negative = cytotoxicity is -0.6% [at 19 µM].

Consider `CCc1cc(Cl)c(OC)c(C(=O)NC[C@@H]2CCCN2CC)c1O`, for which the Potency entry is “inactive”.

On to `CCCCNCCCC`, for which the Potency entry was “inactive”.

For `NC1=NCC2c3ccccc3Cc3ccccc3N12` (stereo unspecified), the Potency result is “inactive”.

Take `CCCNC(C)C(=O)Nc1c(C)csc1C(=O)OC` (stereo unspecified): the Potency result is “inactive”.

Turning to `CO[C@@]1(NC(=O)CSCC#N)C(=O)N2C(C(=O)O)=C(CSc3nnnn3C)CS[C@@H]21`, the Potency result was “inactive”.

Regarding `CCCCCCCCCCCCCCCCOP(=O)([O-])OCC[N+](C)(C)C`, the Potency entry was “inactive”.

With `CN(C)Cc1ccccc1`, the Potency entry is “inactive”.

`NCCC(O)(P(=O)(O)O)P(=O)(O)O`: the Potency result was “inactive”.

As for `CCCC(CCC)(C(=O)OCC)C(=O)OCC`, the Potency result is “inactive”.

In the case of `C[C@@H]1CN(c2c(F)c(F)c3c(=O)c(C(=O)O)cn(C4CC4)c3c2F)C[C@H](C)N1`, the activity change, negative = cytotoxicity was 0.129% [at 19 µM].

Take `C[C@@H](N)C(=O)O`: the Potency entry was “inactive”.

`O=C1CCCc2ccccc21`: the Potency result was “inactive”.

`CC(C)C(=O)OC/C=C/c1ccccc1`: the Potency entry was “inactive”.

Consider `O=C(O[C@@H](C(=O)O)[C@@H](OC(=O)c1ccccc1)C(=O)O)c1ccccc1`, for which the Potency entry was “inactive”.

For `CCOC(=O)c1cc(=O)c2c(OCC(COc3cccc4oc(C(=O)OCC)cc(=O)c34)OC(=O)[C@@H](N)CCCCN)cccc2o1`, the Potency result was “inactive”.

As to `C=CCCCCCCCCO`, the Potency entry was “inactive”.

Turning to `CN1C(=O)CC(c2ccccc2)C1=O` (stereo unspecified), the Potency entry is “inactive”.

As for `CCCc1c2oc(C(=O)O)cc(=O)c2cc2c(=O)cc(C(=O)O)n(CC)c12`, the Potency entry was “inactive”.

As to `CN1CCN(N)CC1`, the Potency result is “inactive”.

In the case of `CCc1nnc(NS(=O)(=O)c2ccc(N)cc2)s1`, the Potency entry is “inactive”.

`CCCCC(=O)O[C@]1(C(=O)CO)[C@H](C)C[C@H]2[C@@H]3CCC4=CC(=O)C=C[C@]4(C)[C@@]3(F)[C@@H](O)C[C@@]21C`: the Potency result was “inactive”.

On to `CCOc1ccc2nc(N)sc2c1`, for which the Potency entry is “inactive”.

As for `CCCCCCn1c(=O)c2c(ncn2C)n(C)c1=O`, the Potency result is “inactive”.

Consider `OCCN(CCO)CCN(CCO)CCO`, for which the Potency entry is “inactive”.

`Cc1ccc([N+](=O)[O-])cc1Cl`: the Potency entry is “inactive”.

Turning to `Cc1ccc(C)c(N)c1`, the Potency result is “inactive”.

On to `CN1[C@@H]2CC[C@H]1CC(OC(=O)c1c[nH]c3ccccc13)C2` (stereo partly specified), for which the Potency result was “inactive”.

Turning to `NC(=O)Cc1cccc(C(=O)c2ccccc2)c1N`, the Potency result is “inactive”.

Take `CCC/C=C/CO`: the Potency entry is “inactive”.

As to `O=C(O)c1cccc(Cl)c1Cl`, the Potency result was “inactive”.

Take `CCCCc1ccc2nc(NC(=O)OC)[nH]c2c1`: the Potency result was “inactive”.

Consider `CCN(CC)CCNC(=O)COc1ccc(Cl)cc1`, for which the Potency result is “inactive”.

In a further experiment the target is Nuclear receptor subfamily 1 group I member 2 (Homo sapiens) (UniProt O75469). In words: Human pregnane X receptor (PXR) small molecule agonists, qHTS assay (AID 1346982). Further: nearly all actives have a fitted effect of over 35% in size. Further: potency means the concentration at half of the fitted maximal effect. Conditions: PXR-Luc HepG2, CYP3A4 luciferase reporter, 24 h; series mostly up to 92.4 µM. A digest of the protocol: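 PXR-Luc HepG2 reporter cells (CYP3A4-driven luciferase) in 5% charcoal-stripped FBS medium, plated 5 h before compound addition, then treated 24 h at 37C. Luciferase read by ONE-Glo luminescence after 30 min at room temperature.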
Chain of Nuclear receptor subfamily 1 group I member 2 (Homo sapiens) (O75469 whole entry, looked up): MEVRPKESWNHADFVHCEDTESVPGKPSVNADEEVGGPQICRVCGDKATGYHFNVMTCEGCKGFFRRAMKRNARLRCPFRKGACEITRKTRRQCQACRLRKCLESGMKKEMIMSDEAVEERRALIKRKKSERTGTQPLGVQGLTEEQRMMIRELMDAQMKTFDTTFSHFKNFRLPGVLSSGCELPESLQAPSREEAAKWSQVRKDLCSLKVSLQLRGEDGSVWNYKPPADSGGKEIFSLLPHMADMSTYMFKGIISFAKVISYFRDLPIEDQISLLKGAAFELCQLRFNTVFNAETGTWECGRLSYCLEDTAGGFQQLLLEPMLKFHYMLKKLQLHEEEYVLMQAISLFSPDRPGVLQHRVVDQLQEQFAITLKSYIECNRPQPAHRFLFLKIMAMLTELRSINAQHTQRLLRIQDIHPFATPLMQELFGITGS
As to `CN1CCN(c2c(F)cc3c(=O)c(C(=O)O)cn4c3c2SCC4)CC1`, the Potency entry was “inactive”.

`CCN[C@H]1CN(CCCOC)S(=O)(=O)c2sc(S(N)(=O)=O)cc21`: the Potency result was “inactive”.

For the molecule `C[C@@H]1CN(c2c(F)c(N)c3c(=O)c(C(=O)O)cn(C4CC4)c3c2F)C[C@H](C)N1`, the activation was -7.57% [at 19 µM].

As for `CCc1cc(Cl)c(OC)c(C(=O)NC[C@@H]2CCCN2CC)c1O`, the Potency was 7.5 µM (active).

In the case of `CCCCNCCCC`, the Potency result is “inactive”.

For `CCCNC(C)C(=O)Nc1c(C)csc1C(=O)OC` (stereo unspecified), the Potency entry was “inactive”.

`O=C(O)[C@@H](O)[C@H](O)[C@H](O)[C@@H](O)C(=O)O`: the Potency result is “inactive”.

Regarding `CO[C@@]1(NC(=O)CSCC#N)C(=O)N2C(C(=O)O)=C(CSc3nnnn3C)CS[C@@H]21`, the Potency entry is “inactive”.

`CCCCCCCCCCCCCCCCOP(=O)([O-])OCC[N+](C)(C)C`: the Potency entry was “inactive”.

As for `CN(C)Cc1ccccc1`, the Potency result is “inactive”.

Regarding `NCCC(O)(P(=O)(O)O)P(=O)(O)O`, the Potency result is “inactive”.

As for `CCCC(CCC)(C(=O)OCC)C(=O)OCC`, the Potency entry was “inactive”.

Regarding `C[C@@H]1CN(c2c(F)c(F)c3c(=O)c(C(=O)O)cn(C4CC4)c3c2F)C[C@H](C)N1`, the activation was -4.26% [at 19 µM].

For `C[C@@H](N)C(=O)O`, the Potency result is “inactive”.

Take `O=C1CCCc2ccccc21`: the Potency is 39 µM (active).

With `CC1(C)O[C@@H]2C[C@H]3[C@@H]4CCC5=CC(=O)CC[C@]5(C)[C@@]4(F)[C@@H](O)C[C@]3(C)[C@]2(C(=O)CCl)O1`, the Potency was 9.44 µM (active).

Take `CC(C)C(=O)OC/C=C/c1ccccc1`: the Potency entry is “inactive”.

As to `O=C(O[C@@H](C(=O)O)[C@@H](OC(=O)c1ccccc1)C(=O)O)c1ccccc1`, the Potency result was “inactive”.

`CCOC(=O)c1cc(=O)c2c(OCC(COc3cccc4oc(C(=O)OCC)cc(=O)c34)OC(=O)[C@@H](N)CCCCN)cccc2o1`: the Potency entry was “inactive”.

On to `C=CCCCCCCCCO`, for which the Potency result is “inactive”.

With `CCCc1c2oc(C(=O)O)cc(=O)c2cc2c(=O)cc(C(=O)O)n(CC)c12`, the Potency entry is “inactive”.

For `CN1CCN(N)CC1`, the Potency entry was “inactive”.

On to `CCc1nnc(NS(=O)(=O)c2ccc(N)cc2)s1`, for which the Potency result was “inactive”.

With `CCCCC(=O)O[C@]1(C(=O)CO)[C@H](C)C[C@H]2[C@@H]3CCC4=CC(=O)C=C[C@]4(C)[C@@]3(F)[C@@H](O)C[C@@]21C`, the Potency result is “inactive”.

Consider `CCOc1ccc2nc(N)sc2c1`, for which the Potency was 17.1 µM (active).

Turning to `CCCCCCn1c(=O)c2c(ncn2C)n(C)c1=O`, the Potency entry is “inactive”.

`OCCN(CCO)CCN(CCO)CCO`: the Potency result is “inactive”.

Consider `Cc1ccc([N+](=O)[O-])cc1Cl`, for which the Potency is 61.9 µM (active).

Take `Cc1ccc(C)c(N)c1`: the Potency result was “inactive”.

For the molecule `CN1[C@@H]2CC[C@H]1CC(OC(=O)c1c[nH]c3ccccc13)C2` (stereo partly specified), the Potency entry is “inactive”.

For the molecule `NC(=O)Cc1cccc(C(=O)c2ccccc2)c1N`, the Potency result was “inactive”.

`CCC/C=C/CO`: the Potency result was “inactive”.

As for `O=C(O)c1cccc(Cl)c1Cl`, the Potency entry was “inactive”.

As for `CCCCc1ccc2nc(NC(=O)OC)[nH]c2c1`, the Potency was 2.98 µM (active).

As for `CCN(CC)CCNC(=O)COc1ccc(Cl)cc1`, the Potency entry was “inactive”.

The record behind these values is PubChem BioAssay (Tox21).
